B1: design_611_394c5ea9-a0d3-47c4-9d48-89ba6a28fdd0_577_dldesign_0_cycle1_af2pred (protein)
chain: VAAQLAAAQAKVDDVTAKVAEAKAAAKADPAEGVKIANATIGAAIDAMKAAKTYPPEVAAAAIAALSAQLAEASKIAISAQAKLDA
B2: design_610_f34cc193-997c-4684-af32-2a8002718429_1694_dldesign_0_cycle1_af2pred (protein)
chain: AAAAAELALRSAEALLRSARENAAAGTISPEGLRGAAEVIKDLARYAGELGGPEAAARAEELIAEADAVVA
B3: design_611_394c5ea9-a0d3-47c4-9d48-89ba6a28fdd0_1101_dldesign_0_cycle1_af2pred (protein)
chain: MGGELLLDVMRAAAEAQREIAELGKEKGIPEEVTQALINRVSAAVAAVAKAAIAGDDAAKAAAAAARAAIDATLAEARAL
B4: design_610_f34cc193-997c-4684-af32-2a8002718429_2308_dldesign_0_cycle1_af2pred (protein)
chain: AAAAEAAAARLAAAKAALAAAQAKGAELAAQSPGAGIGYVWAAAVRLGETLGPEAAALAAQARAAAAAQNRALLAQSAA
B5: design_610_f34cc193-997c-4684-af32-2a8002718429_2398_dldesign_0_cycle1_af2pred (protein)
chain: AAAEIARRTVEAGVRQAFAASPEEAERLAENLAKIVEGLAGPEVGERVREIVREGLRLAEKFPEYREEIAEETAERAAELVYEALS
B6: design_611_394c5ea9-a0d3-47c4-9d48-89ba6a28fdd0_1469_dldesign_0_cycle1_af2pred (protein)
chain: GKERAVEIMRRGLTEVAKEALKVSPEVAGVVQTALAKAIGAAAESMEKALEVLKKGAEEAEKLDPEIGKKVREVLKKVEEAYKE
B7: design_611_394c5ea9-a0d3-47c4-9d48-89ba6a28fdd0_1531_dldesign_0_cycle1_af2pred (protein)
chain: AQAQVEAMARNAAAGMRALARADGHPDVGEEMAALVLADPVEGARRAVELARERLSPEVAAAVAEIARIQIETA
B8: design_610_f34cc193-997c-4684-af32-2a8002718429_1476_dldesign_0_cycle1_af2pred (protein)
chain: ARAAAIAEEAVRFANAASARALAAAVKTTPEANAQITALVVQLLEEADRARKATDPAEAEAHFEAARALAAEAEAIAAAALA
B9: design_611_394c5ea9-a0d3-47c4-9d48-89ba6a28fdd0_1283_dldesign_0_cycle1_af2pred (protein)
chain: DTAAAQGLLAGVQAFTRRRFEAAERALRAGDREAMLAAARDLETAADIAEATAKQVPPALAAQAQALAKQARERAEEARRAAEA
B10: design_610_f34cc193-997c-4684-af32-2a8002718429_1271_dldesign_0_cycle1_af2pred (protein)
chain: SGRVRQAQRLVEMAEELVETGEKEEAEKGKQLADAARALAEEALRRGDDPEAAKEVLERAKEVEKRAEEAIKA
B11: design_611_394c5ea9-a0d3-47c4-9d48-89ba6a28fdd0_264_dldesign_0_cycle1_af2pred (protein)
chain: AADEAAKKAIKQLKASVEAAARNARALAGSPDAPRAVKALKELAKVAAEGALGIAKATKDPEVAKEAKKAAEEIKKIAEETAKEIEA
B12: design_611_394c5ea9-a0d3-47c4-9d48-89ba6a28fdd0_940_dldesign_0_cycle1_af2pred (protein)
chain: MKVEEAGNKAKALLVATANAAIAADPARAQEIAKKMAEGIEKIDKLTEEEKKKLDEYSEEEQAKKVEELGKELAKEIA
B13: design_611_394c5ea9-a0d3-47c4-9d48-89ba6a28fdd0_908_dldesign_0_cycle1_af2pred (protein)
chain: AAAAARAAAVAAAEAAAAEAIKELKAAAEEAKTATPEEAAKLMNEMLAKASRQALAMQASGDPAAAAAGARLIAAAVEYAKEIDEAIR
B14: design_611_394c5ea9-a0d3-47c4-9d48-89ba6a28fdd0_1451_dldesign_0_cycle1_af2pred (protein)
chain: AQAIEVANKTAAAMKKQAEALAAEGEANPETAWKHYETAAKLYEIAADMVAAAGGDPAVAAALKAKAAEYKAKAKAAKAA
B15: design_610_f34cc193-997c-4684-af32-2a8002718429_1837_dldesign_0_cycle1_af2pred (protein)
chain: NQVAAIAAANQALGERAYAEGLALYAADPEANREAARAAFVRAYAYFNAAAGAAIVLGDAAAAAAAQAKAEEAKAHAEALKA
B16: design_610_f34cc193-997c-4684-af32-2a8002718429_2276_dldesign_0_cycle1_af2pred (protein)
chain: AAAAAAAAAEAAARAARAKEVGQKTLDAVAARAKELGARSPALGEAEQLRLKSTAAVLAGDEAAAKAYAAQAGAILAAA
B17: design_611_394c5ea9-a0d3-47c4-9d48-89ba6a28fdd0_317_dldesign_0_cycle1_af2pred (protein)
chain: AEAIQKANDALQEALDYLKEMSEIAKTEKLQEAVKQIQEKVGKAAQYAIDAVKNPEKAAEYAKKAKEEAEKAKEIYEKAKKES
B18: design_611_394c5ea9-a0d3-47c4-9d48-89ba6a28fdd0_579_dldesign_0_cycle1_af2pred (protein)
chain: DAAAQSKALQAQVAQAQALVEQARAAAADPARARALALQAFRQAQAVNRQAIALGDTATAAAAGEVMVAAARVLAA
B19: design_611_394c5ea9-a0d3-47c4-9d48-89ba6a28fdd0_1121_dldesign_0_cycle1_af2pred (protein)
chain: SSSYEEVTAEMAAITAKAQEGVEAAKKDPAEAKKIAAEIAAKAKEIAASGFSEGAAQMAKNAAARVQKVIDAELAK
B20: design_611_394c5ea9-a0d3-47c4-9d48-89ba6a28fdd0_881_dldesign_0_cycle1_af2pred (protein)
chain: GAAEAAKALAKGVAASVKRLAKEGLEEAKKDPEKGRAILENAKTFAEAVKATDPEIGDKALKYVEEAKKEAEKIVKE
B21: design_611_394c5ea9-a0d3-47c4-9d48-89ba6a28fdd0_1130_dldesign_0_cycle1_af2pred (protein)
chain: MEEELKKISQAAAQAQQAAIDAKDPALRAELAQAAVEIMKLMDKAAKSTPEEAKKLAEEAEKIAEEAQKKAKASG
B22: design_611_394c5ea9-a0d3-47c4-9d48-89ba6a28fdd0_498_dldesign_0_cycle1_af2pred (protein)
chain: AAAATLAQVKELIAQAKADPANAAALLSQAIRLAVTTAIAAAAAGDTAAAVALSQAAIEAMKALDEVSKAA
B23: design_611_394c5ea9-a0d3-47c4-9d48-89ba6a28fdd0_749_dldesign_0_cycle1_af2pred (protein)
chain: AAAEAAAERARQAAKAAMKSLTLAYEALGKPEQAKEDIAKVEKAIEEDPEKGAALARELAAQAAREAIKANAA
B24: design_611_394c5ea9-a0d3-47c4-9d48-89ba6a28fdd0_785_dldesign_0_cycle1_af2pred (protein)
chain: LKAEAEKLAKEAAAKAKEAAAAGDAVAALAYQAAANMARSALRADPESAAKLLEVGRALKQQGDATHAAFKA
B25: design_611_394c5ea9-a0d3-47c4-9d48-89ba6a28fdd0_637_dldesign_0_cycle1_af2pred (protein)
chain: SEETKEVAEAAVNAAEQAIKLAKELGDKEIEEKAKKLKEEAKKAAKKGAEALPEAKKLAREAFTLAAKALALYAKAKA
B26: design_611_394c5ea9-a0d3-47c4-9d48-89ba6a28fdd0_705_dldesign_0_cycle1_af2pred (protein)
chain: AEAQEQAKKEYEKAKAVADAALATAKATGDVTAQQAKVLDAAIEAAKKAQELGDGETANKVMQVATKAMTAMAAAG
B27: design_610_f34cc193-997c-4684-af32-2a8002718429_2117_dldesign_0_cycle1_af2pred (protein)
chain: AAAAETASKAGEATIEALKAGAEAARLAEELGLDPAPYHQKAAQAIAALQAGEGSLETVTALKEELEKAAKELKEKV
B28: design_610_f34cc193-997c-4684-af32-2a8002718429_2230_dldesign_0_cycle1_af2pred (protein)
chain: SADQAEKQKLLAKFNEVSGEALELMEELTKAGDYETVQQVSRLLGQANGLAVAATDAATAKAALKVAEEALKLAKEALKKA
B29: design_611_394c5ea9-a0d3-47c4-9d48-89ba6a28fdd0_1153_dldesign_0_cycle1_af2pred (protein)
chain: MEEKKKKIEEEANKVIEEATKVAELAKKHPAMRPALIAANAAISMANNAIRNIENVESAEKQLKVAKALMEYAKATAKALLAAA
B30: design_610_f34cc193-997c-4684-af32-2a8002718429_1816_dldesign_0_cycle1_af2pred (protein)
chain: AEAEALAAQARAHAHKALQEVSLGGDQAEADAHLAKAEEYAAQAKALDPEIGAQTQKIIDQYKALMAQAR
B31: design_611_394c5ea9-a0d3-47c4-9d48-89ba6a28fdd0_1184_dldesign_0_cycle1_af2pred (protein)
chain: GEAARERGEELVKEAEAALAAAKAAAAADPAAGLAAANAAIGLAVERMEELARLGPEARPAIERLTAIATELSKLALALKAAL
B32: design_611_394c5ea9-a0d3-47c4-9d48-89ba6a28fdd0_1238_dldesign_0_cycle1_af2pred (protein)
chain: SAADEQAKAIAVASTQSILDQAKKILEEHPEIKEEGEKLVEEIKKLLEKAKTGDAATASKALSESLELYGKLAELAK
B33: design_610_f34cc193-997c-4684-af32-2a8002718429_1191_dldesign_0_cycle1_af2pred (protein)
chain: AEATGQAYADILVQSARSLAAAGASPEDVVQAMDSIAQAAIDELGEEGKKYAAKGAEKAAEEVKKLNPEAAKAVAKRAEELKKQA
B34: design_611_394c5ea9-a0d3-47c4-9d48-89ba6a28fdd0_1178_dldesign_0_cycle1_af2pred (protein)
chain: AELLAAAGELAVEAARYAAEADRFGPEAAPAAELFREAQKLAVQANQNPATAAEYYAKAKELMKKGKELMKKAKA
B35: design_611_394c5ea9-a0d3-47c4-9d48-89ba6a28fdd0_592_dldesign_0_cycle1_af2pred (protein)
chain: DALKLIEAAAKLAKKIGLEEAAKLAEEAAKLLATGDPEAAGQGVLLLSKAYALAAADPKAAEAAALLRAALAAAAKEAIALARAAR
B36: design_610_f34cc193-997c-4684-af32-2a8002718429_1550_dldesign_0_cycle1_af2pred (protein)
chain: SAAIQEQTAKDWAAVLEAAAARSTEAGIRLARAVAEVFRDDPELAEATAAALTNAEVAAALRAALEEARAAAA
B37: design_611_394c5ea9-a0d3-47c4-9d48-89ba6a28fdd0_765_dldesign_0_cycle1_af2pred (protein)
chain: SSREGAAQLLLDVAKQAAAALKAAGGDEERAKKILEEAKKAAATTFEETQKALAKAAREAVKYQAAVEAA
B38: design_610_f34cc193-997c-4684-af32-2a8002718429_1172_dldesign_0_cycle1_af2pred (protein)
chain: LTEEEAKKLLADAKQLLELAEAALADPRFARTAITAADQAAALAKEAAKHPKVAAEAKALAARAEEVRKAAEEAAA

Target: CD276, Q5ZPR3
Sequence (Q5ZPR3 whole entry): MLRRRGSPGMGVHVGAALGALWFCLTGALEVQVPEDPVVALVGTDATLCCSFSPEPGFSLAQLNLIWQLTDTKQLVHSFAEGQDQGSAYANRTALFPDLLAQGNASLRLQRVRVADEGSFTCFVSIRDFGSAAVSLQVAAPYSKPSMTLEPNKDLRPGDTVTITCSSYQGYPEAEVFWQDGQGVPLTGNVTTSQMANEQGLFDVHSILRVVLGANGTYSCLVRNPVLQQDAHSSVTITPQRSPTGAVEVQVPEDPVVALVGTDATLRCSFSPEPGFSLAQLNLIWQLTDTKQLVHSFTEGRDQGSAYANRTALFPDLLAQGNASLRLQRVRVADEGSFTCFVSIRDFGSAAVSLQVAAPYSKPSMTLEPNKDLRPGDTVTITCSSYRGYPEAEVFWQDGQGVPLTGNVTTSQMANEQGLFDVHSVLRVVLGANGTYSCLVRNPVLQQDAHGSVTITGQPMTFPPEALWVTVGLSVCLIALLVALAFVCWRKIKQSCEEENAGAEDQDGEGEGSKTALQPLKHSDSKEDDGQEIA

Binding in a display sort, inactive:
B1 not found
B2 not found
B3 not found
B4 not found
B5 not found
B6 not found
B7 not found
B8 not found
B9 not found
B10 not found
B11 not found
B12 not found
B13 not found
B14 not found
B15 not found
B16 not found
B17 not found
B18 not found
B19 not found
B20 not found
B21 not found
B22 not found
B23 not found
B24 not found
B25 not found
B26 not found
B27 not found
B28 not found
B29 not found
B30 not found
B31 not found
B32 not found
B33 not found
B34 not found
B35 not found
B36 not found
B37 not found
B38 not found

Reference: article PMC13494018
